From PubChem BioAssay AID602314 (ICCB-Longwood Screening Facility, Harvard Medical School, 2012) come the findings set out here.

Each structure is given as a SMILES string. Several values for one entry are separate records, joined by “and”; a condition that tells them apart may be missing. Equal entries are not always repeated. Screen size: about 84,000 compounds; about 110 (0.13%) were called active. The sample holds actives, similar compounds and a random draw of the others, so the mix is not that of the screen. Rule as the data show it: active = inhibition above about 30% (passing the limit was not always enough); inactive = the rest. Some compounds were tested as several samples or in several runs, with calls that do not always agree.

The test system of the assay is MgrA (MarR family transcriptional regulator), Staphylococcus aureus Newman. As to the kind of experiment: modulators of MgrA DNA binding – biochemical, S. aureus Newman, fluorescence polarization, primary screen (AID 602314).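 Also: 0% = protein plus DNA without compound and 100% = DNA alone without protein; higher means less MgrA bound to DNA so lower polarization.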 Conditions: stronger effect = higher value, concentration not given here.
The term inhibition denotes the drop in the measured response relative to a control, in per cent. As to `O=C(c1ccco1)N1CCN(c2cnn(-c3ccccc3)c(=O)c2Cl)CC1`, the inhibition is -0.95% (inactive). Take `COc1ccc(NC(=O)Nc2ccc(N3CCOCC3)cc2)cc1`: the inhibition is -0.2% (inactive). Consider `COc1cccc(CNn2cn[nH]c2=S)c1OCc1ccccc1`, for which the inhibition is 0.8% (inactive). The figure for `CCOC(=O)C1=C(C)N(C)C(C)=C(C(=O)OCC)C1c1ccccc1F` is -0.1% (inactive).

Consider `O=C(COc1ccc(C2Nc3cccc4cccc(c34)N2)cc1)Nc1ccccc1`, for which the inhibition is 1.95% (inactive).

As to `NC(=O)c1ccccc1N=Cc1ccc2ccccc2c1`, the inhibition is -2.2% (inactive). Take `Oc1[nH]c2ccccc2c1C=NCCC1=CCCCC1`: the inhibition was 5.65% (inactive). Consider `CC12CC[C@H](CC1=O)C2(C)C`, for which the inhibition is 0.7% (inactive). `O=C(O)C1=Cc2sc3c(c2CS1)CCCC3`: the inhibition is 72.7% (active). As to `O=C1C(Nc2ccc(O)cc2)=C(n2nnc3ccccc32)C(=O)c2ccccc21`, the inhibition is -0.3% (inactive).

Turning to `Cc1ccc2cc(C#N)c(SCC(=O)Nc3ccccc3)nc2c1`, the inhibition was -0.85% (inactive). With `CC(C)C(=O)N=C1SC2CS(=O)(=O)CC2N1CCc1ccccc1` (stereo unspecified), the inhibition is 0.45% (inactive).

For the molecule `Cc1[nH]ncc1-c1ccccc1`, the inhibition is -1.4% (inactive). The figure for `Cc1nc(SCSc2nc3ccccc3s2)nc2c1CCCC2` is 0.6% (inactive); for `Cc1ccc2c(c1)c1c(n2CC(O)CNCc2ccccc2)CCCC1` (stereo unspecified) it is -1.7% (inactive). As to `O=C(NC1CCCCNC1=O)c1ccc(N2CCOCC2)nc1` (stereo unspecified), the inhibition was -0.3% (inactive). As to `CN1C(=O)C2N=NN(c3ccccc3)C2C1=O` (stereo unspecified), the inhibition was 1.8% (inactive). As for `Cc1cccc(OCC(=O)N2CCc3ccccc32)c1`, the inhibition is 0.6% (inactive).

With `COc1ccc(C)c2c1CCCC2=O`, the inhibition was -1.4% (inactive).

As to `CCOC(=O)N1CCN(Cc2nc3c(c(=O)n(C)c(=O)n3C)n2CC)CC1`, the inhibition was 6.15% (inactive).

As for `CSC(=Nc1ccccc1F)Nc1ccccc1F`, the inhibition is -2.5% (inactive). On to `CC[N+](C)(CC)CCC[n+]1c(-c2ccccc2)c2cc(N)ccc2c2ccc(N)cc21`, for which the inhibition is 104% (active) and 0.85% (inactive).

Turning to `CCOC(=O)c1cccn1-c1ncc(C(F)(F)F)cc1Cl`, the inhibition was -1.2% (inactive). `COc1cc(C=Nc2ccc3[nH]c(=O)[nH]c3c2)ccc1OC(C)=O`: the inhibition is 0.05% (inactive). As for `O=C(c1cnn2c(C(F)F)cc(-c3ccccc3)nc12)N1CCCC1`, the inhibition was -0.35% (inactive). In the case of `N#C/C(=C\C=C\c1ccccc1)c1nc2ccccc2[nH]1`, the inhibition was 9.2% (inactive). On to `COC(=O)c1ccc(C2NN=C(c3ccccc3)S2)cc1` (stereo unspecified), for which the inhibition was 2.7% (inactive).

Take `c1ccc(CNC2C3CC4CC(C3)CC2C4)nc1` (stereo unspecified): the inhibition is -6% (inactive).

As for `O=C(CCSc1ccc(Cl)cc1)Nc1ccc(F)c(F)c1F`, the inhibition is 0.15% (inactive).

In the case of `O=C(Nc1ccccc1)OCC12COC(c3ccccc3)N1C(c1ccccc1)OC2` (stereo unspecified), the inhibition is -1.5% (inactive). Turning to `CCCN(c1ccc(C)cc1)c1nc(=O)c2cccnc2s1`, the inhibition is 0.75% (inactive). `COc1ccc(-c2ccc(/C=c3\sc4nc5cc(C)c(C)cc5n4c3=O)o2)c([N+](=O)[O-])c1`: the inhibition is 0.8% (inactive). For the molecule `O=C(O)CCc1nn2c(=O)c3ccccc3nc2s1`, the inhibition is -0.2% (inactive). Take `CSc1n[nH]c(-c2ccc(Cl)cc2)c1C#N`: the inhibition was -2.1% (inactive). For `CCOC(=O)C1CCCN(c2c3c(nc4cc(-c5ccc(C)cc5)nn24)CCC3)C1` (stereo unspecified), the inhibition was -2.15% (inactive).

Regarding `O=C(O)C1C2CCC(C2)C1C(=O)NCCCN1CCCC1=O` (stereo unspecified), the inhibition was 1.45% (inactive).

Turning to `Nc1cc(C(=O)OCC(=O)NC2CCCCCC2)ccc1Cl`, the inhibition is -0.65% (inactive). Turning to `O=C1NC(=S)N(c2ccc(Br)cc2)C(=O)/C1=C/c1ccsc1`, the inhibition was 24.2% (inactive).

As for `CCN(CC)C(=O)Cc1cc(OC)c(OC)cc1Br`, the inhibition is 3.35% (inactive). With `CC1(C)CC(CC#N)(c2ccccc2)CCO1` (stereo unspecified), the inhibition is -1.15% (inactive). On to `Cc1c(CN2CCCCC2)c(O)n(CCO)c(=O)c1C#N`, for which the inhibition is -3.25% (inactive). On to `O=S(=O)(c1ccc(Cl)cc1)N1CCCN(Cc2ccc(Cl)cc2Cl)CC1`, for which the inhibition was 1% (inactive). Take `Cc1nnc(SCc2ccc(C#N)cc2)s1`: the inhibition is 0.7% (inactive).

As to `CCC(=O)Nc1cc(NC(=O)c2ccco2)ccc1C`, the inhibition was -1.65% (inactive). Turning to `CC(NC(=S)Nc1ccc(S(N)(=O)=O)cc1)c1ccc2c(c1)OCO2` (stereo unspecified), the inhibition is 0.45% (inactive). As for `CCN(CC)CCCN1C(=O)C2C3C=CC(C2C1=O)C1C2C(=O)N(CCCN(CC)CC)C(=O)C2C31` (stereo unspecified), the inhibition is 0.8% (inactive). As to `CC1(C)COC(c2cccc(C#N)c2)OC1`, the inhibition was -1.45% (inactive). Regarding `CCSc1nnc2c(n1)OC(c1cccc(OC)c1)Nc1ccccc1-2` (stereo unspecified), the inhibition was -1.3% (inactive).

Turning to `CC(=O)N1N=C(c2c(-c3ccccc3)c3cc(Cl)ccc3[nH]c2=O)CC1c1cccc(Br)c1` (stereo unspecified), the inhibition was -1.4% (inactive).

As for `CCCCOc1ccc(C2=N/C(=C\c3cc(OC)c(OC)cc3OC)C(=O)O2)cc1`, the inhibition is -1.1% (inactive). As to `CCC(NC(=O)Nc1cc(C)cc(C)c1)c1c(-n2cccc2)sc2c1CCN(CC)C2` (stereo unspecified), the inhibition was 1% (inactive). Regarding `CC(C)c1ccc(NC(=O)CN2N=C(c3ccc(Cl)cc3)CCC2=O)cc1`, the inhibition was 0.65% (inactive). Take `CCN1CCCc2cc(CN(CCN3CCOCC3)C(=S)Nc3c(C)cc(C)cc3C)ccc21`: the inhibition is 4.95% (inactive). The figure for `CC1=C(C(=O)OCCOC(C)C)C(c2ccccc2OCc2ccccc2)NC(=O)N1` (stereo unspecified) is -4.9% (inactive); for `CCOC(=O)CC1=C(C(=O)OCC)C(c2c(F)cccc2Cl)C(C#N)=C(N)O1` (stereo unspecified) it is 0.2% (inactive). For the molecule `Cn1cnnc1SCc1ccc(Cl)cc1`, the inhibition is -1.45% (inactive). For the molecule `CN(C)c1ncnc2nc[nH]c12`, the inhibition was 0.75% (inactive).

With `CSc1nsc(SCC(=O)OC2CC(C)CCC2C(C)C)n1` (stereo unspecified), the inhibition is 0.7% (inactive). On to `COC(=O)c1sc(-c2ccc(Cl)cc2)cc1NC(=O)c1ccc2nsnc2c1`, for which the inhibition was -0.8% (inactive). In the case of `CC(=O)Oc1ccc(C2NC(C(=O)O)CS2)cc1` (stereo unspecified), the inhibition is -3.3% (inactive).

In the case of `O=C(Nc1cccc2ccccc12)NC1CC1`, the inhibition was 1.3% (inactive). For `NC(=O)c1c(NC(=O)c2ccccc2)sc2c1CCCC2`, the inhibition was 0.05% (inactive). As to `FC(F)(F)c1cccc(CSc2ncn[nH]2)c1`, the inhibition is -0.7% (inactive). On to `Cc1ccc(C(=O)[C@@H]2[C@@H](C(C)(C)C)C(C#N)(C#N)[C@@]3(C)C=Cc4ccccc4N23)cc1`, for which the inhibition was -0.85% (inactive).

For `Cn1c(SCC(=O)Nc2ccc(C(F)(F)F)cc2)nnc1-c1ccc2nonc2c1`, the inhibition was -0.1% (inactive). Next, `OCC(O)CN(c1ccccc1)c1ccccc1` (stereo unspecified): -1.8% (inactive); `c1ccc2c(c1)CCN2c1nc2ccccc2n2cnnc12`: 0.25% (inactive); `NC(=O)c1sccc1NS(=O)(=O)c1ccc(Cl)c(Cl)c1`: 2.05% (inactive). With `CC[n+]1c(C)n(-c2ccccc2)c2ccc(N)cc21`, the inhibition is 1.45% (inactive). The figure for `CCOCCOC(=O)C1=C(C)NC2=C(C(=O)CC(c3ccccc3)C2)C1c1cc2c(cc1Br)OCO2` (stereo unspecified) is -2.9% (inactive).

As to `CCOc1cc2c(cc1/C=C(\C#N)c1ccc(C(F)(F)F)cc1)OCO2`, the inhibition is 1.15% (inactive). On to `C=CCNC(=O)c1cc(-c2ccccc2O)on1`, for which the inhibition was 0.8% (inactive). For `Cc1ccc(-c2nn(CCC(=O)Nc3cccc(C(F)(F)F)c3)c(=O)c3ccccc23)cc1`, the inhibition is 0.65% (inactive). `O=C(OC(C(=O)c1ccccc1)c1ccccc1)c1cccc(O)c1` (stereo unspecified): the inhibition is -1% (inactive).

With `O=c1oc(Nc2ccc(C(F)(F)F)cc2)nc2ccccc12`, the inhibition is 0.2% (inactive). The figure for `COc1cc(C)nc(NN)n1` is 2.8% (inactive).
